Results on 20 compounds are retold here after PubChem BioAssay (EPA / NIEHS).

The source made the active and inactive calls. How the source made its calls, unless noted: active means hit-call score of the fitted dose curve at least 0.9, where 1 is the maximum; inactive means score below 0.9.

One experiment deals with SERPINA7 (gene 6906). The experiment is described as follows: CCTE_GLTED_hTBG: CCTE's human Thyroxine-binding Globulin (TBG) Inhibition Assay, Great Lakes Toxicology and Ecology Division (GLTED) Lab (AID 2284343; active means hit-call score of the fitted dose curve at least 0.9, where 1 is the maximum;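 further: active chemicals lower fluorescence versus DMSO baseline by displacing probe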).
Settings: not given
Summed up: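 Cell-free binding assay in which human TBG is incubated with test chemical for 2 hours and displacement of the fluorescent probe ANSA is read at 380 nm excitation/475 nm emission. Activity is fitted against DMSO as the negative control.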
As to `Cn1c(-c2ccccc2)cc(-c2ccccc2)[n+]1C`, the outcome was inactive.

For the compound `CCOC(=O)C(C)OC(=O)c1cc(Oc2ccc(C(F)(F)F)cc2Cl)ccc1[N+](=O)[O-]` (stereo not drawn), the compound was called inactive.

As for `CCCN(CC)CC1COC2(CCC(C(C)(C)C)CC2)O1` (stereo not drawn), the outcome was inactive.

A word on the AC50: it is the midpoint of the concentration-response curve, whichever way the signal moves. Regarding `CCOP(=O)(OCC)Oc1nc(Cl)c(Cl)cc1Cl`, the concentration at half-maximal activity (AC50) is 14.9 µM (active).

Consider `CCCCC(O)(Cn1cncn1)c1ccc(Cl)cc1Cl` (stereo not drawn), for which the concentration at half-maximal activity (AC50) was 11.3 µM (active).

In the case of `CCCCOCN(C(=O)CCl)c1c(CC)cccc1CC`, the half-maximal activity concentration (AC50) is 19.1 µM (active).

Turning to `CC(C)Oc1cccc(NC(=O)c2ccccc2C(F)(F)F)c1`, the AC50 was 50 µM (active).

Turning to `C=C(C)CN(CC)c1c([N+](=O)[O-])cc(C(F)(F)F)cc1[N+](=O)[O-]`, the AC50 was 8.89 µM (active).

`OC(c1ccc(Cl)cc1)(c1ccc(Cl)cc1)C(Cl)(Cl)Cl`: the half-maximal activity concentration (AC50) was 5.3 µM (active).

Consider `CC1(C)CCC(=Cc2ccc(Cl)cc2)C1(O)Cn1cncn1` (stereo not drawn), for which the AC50 was 36.4 µM (active).

System in the next experiment: not listed separately
The experiment is described as follows: CCTE_Deisenroth_H295R-HTRF_384WELL_ESTRADIOL: CCTE's H295R-HTRF Assay Evaluation of Estradiol Concentration, Deisenroth Lab (AID 2284361). To be noted: actives raise or lower the signal. A digest of the protocol: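 H295R cells exposed 48 h to chemicals at 0.001 - 100 uM final (nine points, triplicate); estradiol in conditioned medium measured by HTRF immunoassay, fitted bidirectionally versus DMSO. Viability by CellTiter-Glo on same plates.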
As for `CC(C)(C)C(=O)C(Oc1ccc(Cl)cc1)n1cncn1` (stereo not drawn), the result was inactive.

With `CCSC(=O)N1CCCCCC1`, the result was inactive.

With `CCCCC(C#N)(Cn1cncn1)c1ccc(Cl)cc1` (stereo not drawn), the result was inactive.

System in the next experiment: not listed separately
The experiment in a line: CCTE_Deisenroth_H295R-HTRF_384WELL_TESTOSTERONE: CCTE's H295R-HTRF Assay Evaluation of Testosterone Concentration, Deisenroth Lab (AID 2284373). To be noted: actives raise or lower the signal. A digest of the protocol: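 Secreted testosterone was quantified by HTRF immunoassay of medium from human adrenocortical H295R cells after 48 h chemical exposure at 0.001–100 uM final. Gain or loss was fitted against DMSO. ATP-based viability was read on matched wells, five experimental replicates.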
With `CC(C)(C)C(=O)C(Oc1ccc(Cl)cc1)n1cncn1` (stereo not drawn), the AC50 was 8.94 µM (active).

Consider `CCSC(=O)N1CCCCCC1`, for which the compound was called inactive.

With `CCCCC(C#N)(Cn1cncn1)c1ccc(Cl)cc1` (stereo not drawn), the compound was called inactive.

System in the next experiment: not listed separately
The experiment is described as follows: CCTE_Deisenroth_H295R-HTRF_384WELL_CTOX: Cytotoxicity Assessment in CCTE's H295R-HTRF Assay, Deisenroth Lab (AID 2284380; active means hit-call score of the fitted dose curve at least 0.9, where 1 is the maximum).
Settings: not given
Summed up: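 H295R adrenocortical carcinoma cells plated 24 h, then exposed 48 h to nine-point series 0.001–100 uM final, triplicate, n=5. ATP measured by CellTiter-Glo 2.0 luminescence on same plates after medium collection; loss versus DMSO.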
(In general: Time-resolved FRET reads energy transfer from a long-lived donor to a nearby acceptor.)
For `CC(C)(C)C(=O)C(Oc1ccc(Cl)cc1)n1cncn1` (stereo not drawn), the call was inactive.

Regarding `CCSC(=O)N1CCCCCC1`, the call was inactive.

As for `CCCCC(C#N)(Cn1cncn1)c1ccc(Cl)cc1` (stereo not drawn), the compound was called inactive.

Another experiment concerns TTR (gene 7276). The experiment in a line: CCTE_GLTED_hTTR_0.125uM: CCTE's human Transthyretin (hTTR) Inhibition Assay, with 0.125uM TTR, Great Lakes Toxicology and Ecology Division (GLTED) Lab (AID 2284431).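 Further: hits lower the fluorescence signal relative to DMSO baseline.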
Settings: not given
A digest of the protocol:
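Cell-free displacement of the fluorescent probe ANSA from human TTR (0.125uM) after 2 h incubation with test chemical. Fluorescence read at 380 nm excitation/475 nm emission; loss of signal fitted relative to DMSO baseline.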
With `COP(=S)(OC)Oc1ccc([N+](=O)[O-])c(C)c1`, the half-maximal activity concentration (AC50) is 8.85 µM (active).

Turning to `O=C1C2CC=CCC2C(=O)N1SC(Cl)(Cl)Cl` (stereo not drawn), the concentration at half-maximal activity (AC50) was 21.1 µM (active).

Turning to `CC(C)NC(=O)N1CC(=O)N(c2cc(Cl)cc(Cl)c2)C1=O`, the half-maximal activity concentration (AC50) was 2.51 µM (active).

In the case of `Cn1c(-c2ccccc2)cc(-c2ccccc2)[n+]1C`, the half-maximal activity concentration (AC50) is 27.8 µM (active).

In the case of `CCOc1nc(C(Cl)(Cl)Cl)ns1`, the AC50 is 5.26 µM (active).

For the compound `CO/N=C(/C1=NOCCO1)c1ccccc1Oc1ncnc(Oc2ccccc2Cl)c1F`, the AC50 is 5.22 µM (active).

`CCOP(=O)(OCC)Oc1nc(Cl)c(Cl)cc1Cl`: the AC50 is 0.395 µM (active).

For the compound `COc1cc(Cl)c(OC)cc1Cl`, the AC50 was 4.26 µM (active).

Turning to `N#Cc1c[nH]cc1-c1cccc2c1OC(F)(F)O2`, the half-maximal activity concentration (AC50) was 0.5 µM (active).
